PfHsp90 yeast 2: growth inhibition of yeast expressing Plasmodium Hsp90 | S. cerevisiae expressing PfHsp90, BacTiter-Glo ATP, 48 h; yeast lacking PDR1 and PDR3 efflux regulators | inhibition, % at 9.4 µM | 310,000 tested, 0.32% active;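 active means every replicate shows inhibition above about 80%, whatever the replicate mean, limit read from the data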;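 further: 0% = DMSO neutral controls and 100% = 20 µM radicicol positive controls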
NALP3 yeast inh: NALP3 inhibition in yeast; 330,000 tested, 0.39% active; inhibition, % at 10 µM; Yeast reconstituted NLRP3/ASC/caspase-1, beta-gal luminescence, 24 h;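 active means inhibition of 50% or more; inactive means inhibition below 50%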;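 further: plate controls were induced DMSO wells for no effect and uninduced yeast grown without galactose for full effect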
tim10-1 inh: tim10-1 yeast growth inhibition; S. cerevisiae tim10-1 ts strain growth, BacTiter-Glo, 24 h; inhibition, % at 20 µM; 330,000 tested, 2.2% active; AID 463190;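 active means inhibition of at least 40%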;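 further: mutant grown at 25 °C; 0% = DMSO wells with yeast and 100% = wells holding no yeast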
NALP1 yeast inh: blocks the NALP1 inflammasome reconstituted in yeast; inhibition, % at 10 µM; 280,000 tested, 0.61% active; S. cerevisiae NALP1/ASC/caspase-1 growth, X-gal OD620, 72 h; AID 2071; in the data active means inhibition mostly above about 24%, no sharp cut-off; inactive means mostly below about 32%
TIM10 inh: inhibits growth of TIM10 yeast strain; inhibition, % at 10 µM; 330,000 tested, 1.4% active; S. cerevisiae TIM10 strain growth, BacTiter-Glo luminescence, 24 h;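 active means inhibition of 40% or more at the single tested concentration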;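 further: wild-type TIM10 isogenic control strain grown at permissive 25 °C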
tim23-1 inh: inhibits growth of tim23-1 mutant yeast; inhibition, % at 20 µM; 330,000 tested, 1.3% active; S. cerevisiae tim23-1 growth, BacTiter-Glo luminescence, 24 h; AID 463212;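 active means growth inhibition of the mutant yeast at or above 50%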;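 further: temperature-sensitive mutant grown at 25 °C; plate controls were DMSO-treated mutant yeast for no effect and medium wells lacking yeast for full effect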
TIM10 conf: TIM10 yeast growth inhibition, confirmed | inhibition, % at 10 µM | shares compounds with TIM10 inh | 4,600 tested, 63% active | S. cerevisiae tim10 strain growth, BacTiter-Glo luminescence, 24 h;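 active means inhibition of yeast growth at or above a set limit in either of two replicates at 10 µM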;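 further: this counterscreen used the strain with wild-type TIM10; 0% = yeast with DMSO and 100% = medium wells lacking yeast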
* hit, by the source's call. The list is not random: actives were taken first. Their share in the collection is about 4.1%.

Screening Cc1ccc(S(=O)(=O)N2CCN(c3ncccn3)CC2)c(C)c1 returned PfHsp90 yeast 2 -7, NALP3 yeast inh 38, tim10-1 inh -4, TIM10 inh -8 and tim23-1 inh 26.
`CCOC(=O)c1sc(=NC(=O)c2ccc(C)cc2)n(C)c1C` gave NALP3 yeast inh 21, tim10-1 inh 9, NALP1 yeast inh -3, TIM10 inh 42*, tim23-1 inh 35 and TIM10 conf 20.
For COc1ccc(S(=O)(=O)N2CCN(CCOc3ccccc3Cl)CC2)cc1OC the results were PfHsp90 yeast 2 7, NALP3 yeast inh 31, tim10-1 inh 15, TIM10 inh 97*, tim23-1 inh 24 and TIM10 conf 9.
For O=C(O)/C=C/c1ccc2ccccc2n1 the results were PfHsp90 yeast 2 -9, NALP3 yeast inh 8, tim10-1 inh 8, NALP1 yeast inh -1, TIM10 inh 9 and tim23-1 inh 11.
Screening CC1=C/C(=N\NC(=S)NCCc2ccccc2)CC(C)(C)C1 returned PfHsp90 yeast 2 -1, NALP3 yeast inh 38, tim10-1 inh 33, NALP1 yeast inh -8, TIM10 inh 43*, tim23-1 inh 43 and TIM10 conf 17.
COc1ccc2[nH]cc(C=O)c2c1 was read as NALP3 yeast inh 7, tim10-1 inh 8, NALP1 yeast inh 11, TIM10 inh 8 and tim23-1 inh -10.
For CC1CCCCN1Cc1c(O)ccc2c(=O)c(-c3nc4ccccc4s3)c(N)oc12 (stereo not given) the results were PfHsp90 yeast 2 -10, NALP3 yeast inh 22, tim10-1 inh 22, NALP1 yeast inh 36, TIM10 inh 42*, tim23-1 inh 46 and TIM10 conf 25.
For Nc1[nH]ncc1S(=O)(=O)c1ccccc1 the results were PfHsp90 yeast 2 -18, NALP3 yeast inh 17, tim10-1 inh -6, NALP1 yeast inh 6, TIM10 inh -4 and tim23-1 inh -5.
Screening Cc1ccc(OCCNC(=O)c2cccc(S(=O)(=O)NCc3ccccc3)c2)cc1 returned NALP3 yeast inh 2, tim10-1 inh 9, TIM10 inh 59*, tim23-1 inh 7 and TIM10 conf -4.
`COc1ccc(CCCC(=O)N/N=C/c2cccc(OC)c2O)cc1C` gave PfHsp90 yeast 2 -4, NALP3 yeast inh 13, tim10-1 inh 6, NALP1 yeast inh 9, TIM10 inh 55*, tim23-1 inh 35 and TIM10 conf -10.
`O=C(NCC1CCCO1)c1ccc(Cl)c(S(=O)(=O)Nc2ccccc2)c1` (stereo not given) gave PfHsp90 yeast 2 3, NALP3 yeast inh 25, tim10-1 inh -1, NALP1 yeast inh 23, TIM10 inh 2 and tim23-1 inh 3.
For CC(=O)Nc1ccc(C(=O)N/N=C/c2cc(Br)cc(Br)c2O)cc1 the results were PfHsp90 yeast 2 -1, NALP3 yeast inh 3, tim10-1 inh 34, NALP1 yeast inh -2, TIM10 inh 52*, tim23-1 inh 11 and TIM10 conf 31*.
CC1=NN(c2ccccc2)C(=O)/C1=C\c1c(C)[nH]n(-c2ccccc2)c1=O was read as PfHsp90 yeast 2 -14, NALP3 yeast inh 22, tim10-1 inh 12, NALP1 yeast inh 13, TIM10 inh 11 and tim23-1 inh 7.
Screening N/C(=N\OC(=O)c1ccc(Cl)c(Cl)c1)c1ccccn1 returned PfHsp90 yeast 2 -18, NALP3 yeast inh 25, tim10-1 inh 20, NALP1 yeast inh 27, TIM10 inh 20 and tim23-1 inh 15.
For Cc1ccc(NC(NC(=O)c2cccs2)C(Cl)(Cl)Cl)cc1 (stereo not given) the results were PfHsp90 yeast 2 -5, NALP3 yeast inh 21, tim10-1 inh 35, NALP1 yeast inh 10, TIM10 inh 50*, tim23-1 inh 32 and TIM10 conf 38*.
For COc1cccc(-c2cc(C(=O)N3CCN(C(=O)c4ccco4)CC3)on2)c1 the results were PfHsp90 yeast 2 -36, NALP3 yeast inh 6, tim10-1 inh 1, NALP1 yeast inh 0, TIM10 inh 47*, tim23-1 inh 9 and TIM10 conf 9.
O=C(Nc1ccc2oc(-c3ccccc3)nc2c1)c1ccccc1F was read as PfHsp90 yeast 2 -3, NALP3 yeast inh 14, tim10-1 inh 13, NALP1 yeast inh 0, TIM10 inh 65*, tim23-1 inh 26 and TIM10 conf 54*.
Cc1cc(C(C)(C)C)ccc1OCCCCN1CCCC1 was read as PfHsp90 yeast 2 -14, NALP3 yeast inh 24, tim10-1 inh -6, NALP1 yeast inh 44, TIM10 inh 20 and tim23-1 inh -4.
Screening O=C(c1cccs1)N1CCCC(c2nc3c(nnn3Cc3ccccc3Cl)c(=O)[nH]2)C1 (stereo not given) returned PfHsp90 yeast 2 11, NALP3 yeast inh 12, tim10-1 inh -7, NALP1 yeast inh 11, TIM10 inh 8 and tim23-1 inh 9.
`COCCN(CC(=O)Nc1cccc(C)c1C)C(=O)c1cc2c(s1)CCC2` gave PfHsp90 yeast 2 0, NALP3 yeast inh 14, tim10-1 inh 18, TIM10 inh 17 and tim23-1 inh 12.
Screening COc1cc(NC(=O)COC(=O)Cn2cnc3c2c(=O)n(C)c(=O)n3C)cc(OC)c1 returned PfHsp90 yeast 2 -3, NALP3 yeast inh 5, tim10-1 inh -10, TIM10 inh -5 and tim23-1 inh -7.
Screening Nc1c(C(=O)Nc2ccc(F)cc2)sc2nc(-c3ccco3)ccc12 returned PfHsp90 yeast 2 1, NALP3 yeast inh 20, tim10-1 inh 31, NALP1 yeast inh -4, TIM10 inh 49*, tim23-1 inh 46 and TIM10 conf 48*.
For CCN(CC)C(=O)[C@H]1CC(CC(=O)NCC23CC4CC(CC(C4)C2)C3)C(=O)N2CCc3c([nH]c4ccccc34)[C@]12C (stereo not given in full) the results were PfHsp90 yeast 2 20, NALP3 yeast inh 11, tim10-1 inh 10, TIM10 inh 13 and tim23-1 inh 24.
O=C(Cc1ccccc1)c1nnc(-c2ccccc2)o1 was read as PfHsp90 yeast 2 -22, NALP3 yeast inh 8, tim10-1 inh 19, NALP1 yeast inh 8, TIM10 inh 13 and tim23-1 inh 3.
For CCCCCOC(=O)c1ccc(NC(=O)c2ccco2)cc1 the results were NALP3 yeast inh 24, tim10-1 inh 15, NALP1 yeast inh 7, TIM10 inh 41*, tim23-1 inh 29 and TIM10 conf 17.

Compound activity: PubChem BioAssay, several laboratories
